The text below walks through data of PubChem BioAssay (NCI).

Where “and” joins values, the source holds several entries; their conditions need not be identical. Equal entries are not always repeated. This is part of a sample that, as a whole, favours compounds with a hit. Of some 83,000 tested, about 20% had one in any assay.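 Single-dose data. Exposure time 48 hours. Values below 10 considered active.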 Calls of active or inactive are those of the source.

This experiment relates to HL-60(TB) leukemia. Put plainly: NCI-60 one-dose screen, 48 h (100 = growth as untreated, 0 = no growth, -100 = all killed). As to conditions: 10 µM unless noted.
`Nc1nc(=S)c2ncn(C3OC(CO)C(O)C3O)c2[nH]1` (stereo not drawn): the growth was 96.4% (inactive) and 21.3% (inactive). Take `CCOC(=O)C1=CN(C)C=C(C(=O)OCC)C1c1cc(Br)c(OCC)c(OC)c1`: the growth is 66.7% (inactive). In the case of `OCc1n(Cc2ccc3ccccc3c2)cc[n+]1Cc1ccc2ccccc2c1`, the growth is 6.82% (active). As to `C=C1C(=O)O[C@H]2[C@H]1CC/C(COC(=O)NCc1cc[nH]c1)=C\CC[C@@]1(C)O[C@@H]21`, the growth is -6.94% (active). For `CC(CN=Cc1ccccc1O)N=Cc1ccccc1O` (stereo not drawn) the value was 110% (inactive) and 83% (inactive). Consider `COc1ccc2nc(NC(=O)CSc3nnc4n3S(=O)(=O)c3ccccc3N4C)sc2c1`, for which the growth is 53.8% (inactive).

On to `N#Cc1nnn(-c2ccc(S(N)(=O)=O)cc2)c1NCC(=O)c1ccccc1`, for which the growth was 88.4% (inactive).

Take `OCCN1CCN(CC/C=C2\c3ccccc3Sc3ccc(Cl)cc32)CC1`: the growth was 14.2% (inactive) and 19.5% (inactive). Consider `O=C1c2cc3c(cc2-c2c1c1ccc(Cl)cc1c(=O)n2CCCNCCO)OCO3`, for which the growth was -64% (active). The value for `CCOC(=O)c1ccc2[nH]c(-c3ccccc3)cc(=O)c2c1` was 95.3% (inactive); that for `COc1ccc(/C=C2\Oc3cc(OCCN4CCC(Cc5ccccc5)CC4)ccc3C2=O)cc1OC` was 99.7% (inactive).

`CCOc1ccc(Nc2nc3c(s2)C(=O)c2ccccc2C3=O)cc1`: the growth was 25.1% (inactive). `CN1CCN(C2CCN(C(=O)Nc3cc(Oc4ccc(NC(=O)C5(C(=O)Nc6ccc(F)cc6)CC5)c(F)c4)ccn3)CC2)CC1`: the growth is -44.7% (active) and 121% (inactive).
